For six molecules, MAPPIT interaction score results are on record in the supplement of paper PMC10105736.

Test in all cases: MAPPIT interaction score (arbitrary units); higher = stronger binary interaction signal, active = hit call of the paper
Assay [1] addresses CG10465. To be noted: MAPPIT configuration: N-N; pair source set: Curagen_high_conf.
In assay [2] the target is CCT7. Particulars: MAPPIT configuration: N-N; pair source set: DPIM.
Assay [3] deals with CG10026. To be noted: MAPPIT configuration: N-N; pair source set: Finley_Y2H.
The target in assay [4] is CG10013. To be noted: MAPPIT configuration: N-N; pair source set: DPIM.
The target in assay [5] is CG10444. Particulars: MAPPIT configuration: N-C; pair source set: screen_3.
Assay [6] addresses CG10336. To be noted: MAPPIT configuration: N-C; pair source set: screen_3.
Assay [7] deals with Gint3. To be noted: MAPPIT configuration: N-N; pair source set: Lit-BM-16.
The target in assay [8] is ZnT63C. To be noted: MAPPIT configuration: N-N; pair source set: DPIM.

A number with no mark means an inactive call.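 How the source made its calls: active = MAPPIT score above the 99th percentile of random reference set scores in the same batch; inactive = at or below it.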
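Further: HEK293T cells with Epo stimulation, STAT-responsive firefly luciferase reporter, fold induction versus unstimulated cells divided by the larger fold induction of two negative controls lacking either bait or prey.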

B1: AnxB11 (protein)
chain: MYPFGSGMPSHPPTSTNHHEPPRAPFGAGWVPPMQQNSPYPPPSQPHPHSQPSSQMHPQQHQQYPGGAPAPYPPMSAPYPSAAPSYPPYPTSNPYPAQYAPPAHNHYQQPSVSNSPYPADRGYTPAMTAGYDAGYGYGNGQGHGQGHGHGQGHGHGHGQGHEYGHGYGQGYGHGQGHGNGQGHAHRSLPAHREGTPTVVPAANFDAVKDAHDLRKAMKGFGTDEDALINIICRRSNEQRQEIQRQFKTHFGKDLIEDIKSETSGNFEKLLVGLLRPIVDYYCAELNDAMAGLGTDEEVLIEILCTLSNMEINTIKNQYLRLYGAHLESELKSETSGNFKRLLTSLCTAARDESGRVDPVAAKNDARELLKAGELRVGTDESMFNMILCQRNYQQLKLIFQEYEGMTGHSLEKAIKKEFSGDVMEGLIAIYRCVTNKAEYFASRLHKAMAGIGTNDTQLIRVIITRSEIDMTDIKVAFERLYGKSLKSWIKGDTSGHYKHALYALVGEQRSS
Consider B1, for which, in assay [1], the MAPPIT interaction score was 0.12.

B2: CG4511 (protein)
chain: MANILENQLFTAAKTIEQQLDQQLDRLDNLDSDDLKVLREQRLREMKDLNNKKQEWLRNGHGTYTELADEKEFFEMSKKSPNIVCHFYRDSTERCKIVDMHLKILAAKHVEAKFCKVNAEKTPFLTQRLRIKVIPTIALVKDSKTKDFIVGFTDLGNCDDFATEMLEWRIAHSGAIDYKGDLMQPPDVKRKPFINRPQKTIRGGYDSDDSDIDLDD
With B2, the MAPPIT interaction score in assay [2] is 0.524.

B3: CG7218 (protein)
chain: MNATLNSAGGKRQLRFRGDVTGSRVEELHHQQQEEQKQKAPLAQDDVAATPTATPAAGSAQQRLQSGTAETCTNTFYDFFKVEMTRGYMLEHDEERYSARRQKIYSFMRIPRDLERFMVYGIMQCADSFLYIHTFLPVRFVMAVWALVSRTVARIFRLRSSGQRLLSPAEICDLLKGVIWMTVTLIMLLVDTNRVYHIIKSQSIIKLYIFYNMLEVGDRLLSAFGQDTIDALFWTATEPKNSKREHFGVLTHVLFTLIYVFLHSGLIMFQATCLNVAVNSNNKGLLTIMISNNFVELKGSVFKKFDKNNLFQLTCSDVRERFHLSVLLFIVVIQTMKEFDWSITQFCVMLPDCFAVLFTEILIDWVKHAFITRFNELPESIYREYTTSLAYDMTQTRQKHAFSDHSDLVARRMGFIPFPLAVVLIKAIYTAVSFENLAAWLLFLLAYLFAMGLRICLTICALGKACKLMKEHQTERNSSTPSSMTNVPVIGAAAPVSAAATGGQNHNNNNNNNNNSISIGSKPAQVTTLLTPPSAGHLDVSKNFSRTSIASTSTPKKAVSEQELDVTNSLELGATALFSNSDVDLDDVCLNEQVTNTNTSSAVQEVYQEQDLVRSQPDLMLLNNSGDGVTSAKAKKATQRLPKRTHKRSESEPGMPSMVEKGGAAGIAGGNQTTQL
As to B3, the MAPPIT interaction score in assay [3] was 1.47.

B4: Ns1 (protein)
chain: MALKRLKTKKSKRLTGRLKHKIEKKVRDHNKKERRAAKKNPKKGSKKQKLIQIPNICPFKDDILKEVEEAKQRQEAERLARREAFKAEREQNKFKTLESMVEDADMRSTVHGIMHENDAQDQDEKKYKNAVTKEQSLKQYFKEFRKVIENADVVLEVVDARDPLGTRCNEVERAVRGAPGNKRLVLVLNKADLVPRENLNNWIKYFRRSGPVTAFKASTQDQANRLGRRKLREMKTEKAMQGSVCIGAELLMSMLGNYCRNKGIKTSIRVGVVGIPNVGKSSIINSLTRGRSCMVGSTPGVTKSMQEVELDSKIKLIDCPGIVFTSGGENSHAVLKNAQRVGDVKDPFTIAESVLKRASKEYFCTMYDITNYDTFEEFFAKKAARMGKFLKKGVPDVVAAARSVLNDWNTGKIKYCTQPPEVQEGQSVHISASIVHSEAREFDVENFESMETEILEHCAVKTDDIMEITSTGPLEIRQPREEAEPADKITASLVIDEKEKPAKGRKRKLDEEKEKVDPSLLLEENQSLNKGIKQMQKLKKKQNVRNEKKISKITDVLDSFSLGPSSSKAEKYDFDEDYVIE
Regarding B4, the MAPPIT interaction score in assay [4] was -0.155.

B5: IM18 (protein)
chain: MKLIALCCLLLLGLLGFLAAPGVASPSRHTGPGNGSGSGAGSGNPFRSPSSQQRPLYYDAPIGKPSKTMYA
B5: in assay [5], the MAPPIT interaction score is 0.79.

B6: TER94 (protein)
chain: MADSKGEDLATAILKRKDRPNRLIVEEAQNDDNSVVSLSQAKMDELQLFRGDTVILKGKRRKETVCIVLSDDTCPDEKIRMNRVVRNNLCVHLSDVVSVQSCPDVKYGKRVRILPIDESTEGVTGNLFEIYLKPYFLEAYRPIHMGDNFIVRAAMRPIEFKVVLTDPEPYCIVAPETVIFCDGDPIKREEEEESLNAVGYDDIGGCRKQLAQIKEMVELPLRHPSLFKAIGVKPPRGILMYGPPGTGKTLIARAVANETGAFFFLINGPEIMSKLAGESESNLRKAFEEAEKNSPAIIFIDEIDAIAPKRDKTHGEVERRIVSQLLTLMDGMKKSSHLIVMAATNRPNSIDPALRRFGRFDREIDIGIPDATGRLEVLRIHTKNMKLHDDVDLEQIAAESHGHVGADLASLCSEAALQQIREKMDLIDLEDDKIDAEVLASLAVTMENFRYAMTKSSPSALRETVVEVPNTTWTDIGGLESVKKELQELVQYPVEHPDKFLKFGMQPSRGVLFYGPPGCGKTLLAKAIANECQANFISVKGPELLTMWFGESEANVRDIFDKARSAAPCVLFFDELDSIAKARGGNVGDAGGAADRVINQILTEMDGMGAKKNVFIIGATNRPDIIDPAILRPGRLDQLIYIPLPDDKSREAILKANLRKSPLAKEVDLTYIAKVTQGFSGADLTEICQRACKLAIRQAIEAEIRREKERAENQNSAMDMDEDDPVPEITSAHFEEAMKFARRSVSDNDIRKYEMFAQTLQQSRGFGQNFRFPGQTGNTSGSGNNLPVNSPGDNGDDDLYS
Turning to B6, the MAPPIT interaction score in assay [6] was 2.12; in assay [7] it was 1.48; in assay [8] it was -0.374.
